# Results filed as inconclusive are left out. Values without a mark were called inactive. Calls of active or inactive are those of the source. The call rests on the fitted dose curve.
# Molecular target: Vitamin D3 receptor (Homo sapiens) (UniProt P11473)
# Assay: qHTS assay for small molecule antagonists of vitamin D receptor signaling (AID 588541);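 further: receptor activated by calcitriol during compound treatment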
# Details: HEK293T VDR-UAS-bla, beta-lactamase ratio, antagonist mode; series mostly up to 76.7 µM; activity change, negative = inhibition: at the top concentration
# From the text: NIH Chemical Genomics Center [NCGC]
# U.S. Environmental Protection Agency [EPA]
# National Institutes of Environmental Health Sciences [NIEHS]
# National Toxicology Program [NTP]
# The Vitamin D receptor (VDR) is a member of nuclear hormone receptor superfamily and it plays a critical role in calcium homeostasis and bone metabolism. It plays a role in inducing cell differentiation, inhibiting cell growth and in thrombogenicity. So, VDR that mediates these effects represents a pharmacological target in prevention and treatment of hyperproliferative malignancies, such as cancer and psoriasis, cardiovascular, immunological, inflammatory and renal diseases etc.
# NCGC Assay Protocol Summary
# Using a beta-lactamase reporter-gene under control of Vitamin D receptor (VDR) response element, a cell-based assay [GeneBLAzer (VDR -UAS-bla assay developed by Invitrogen] was used to measure VDR ligands signaling. GeneBLAzer VDR -UAS-bla HEK293T cells were used with assay medium containing 2% charcoal-stripped FBS. The assay was performed in clear bottom black Greiner 1536-well plates. Library compounds were measured for their ability to inhibit the reporter gene activity. Compounds were screened in a titration series in 1536-well format. The fluorescence intensity (405 nm excitation, 460/530 nm emission) was measured using an EnVision plate reader. Data was normalized relative to 1-alpha,25-Dihydroxy vitaminD3 control (50 nM, 100%) and DMSO only wells (basal, 0%). Concentration-response titration points for each compound were fitted to the Hill equation yielding concentrations of half-maximal inhibition (IC50) and maximal response (efficacy) values.
# qHTS protocol for VDR beta-lactamase assay in antagonist mode
# [Step] [Parameter] [Value] [Description]
# 1. Reagent; 5 uL; 2000 cells/well
# 2. Incubation; 37 C for 5 hrs
# 4. Controls (DMSO); 23 nL,
# 5. Agonist (Stimulator); 1uL; 1-alpha,25-Dihydroxy vitaminD3 at 50 nM and 3 nM final concentrations
# 6. Incubation; 37 C for 16 hrs
# 7. Detection reagent; 1 uL of CCF4-dye
# 8. Incubation; RT for 2 hrs
# 9. Detection; Fluorescence; Envision plate reader
# On the % scale 0 is the no-effect control and ±100 the full control effect.
# Chain of Vitamin D3 receptor (Homo sapiens) (P11473 whole entry, looked up): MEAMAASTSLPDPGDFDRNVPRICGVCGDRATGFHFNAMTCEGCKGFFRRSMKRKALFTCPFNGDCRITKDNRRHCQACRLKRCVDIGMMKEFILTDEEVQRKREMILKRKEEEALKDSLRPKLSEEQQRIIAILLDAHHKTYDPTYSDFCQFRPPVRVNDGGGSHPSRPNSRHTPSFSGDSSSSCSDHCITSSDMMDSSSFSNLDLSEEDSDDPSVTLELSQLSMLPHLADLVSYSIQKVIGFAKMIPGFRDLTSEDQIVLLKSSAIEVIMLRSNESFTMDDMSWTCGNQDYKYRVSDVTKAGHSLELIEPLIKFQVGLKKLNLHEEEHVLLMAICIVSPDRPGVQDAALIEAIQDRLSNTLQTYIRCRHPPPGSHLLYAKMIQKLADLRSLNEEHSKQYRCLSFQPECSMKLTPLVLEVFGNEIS
Compound,"activity change, negative = inhibition [%]",outcome
CC(=O)c1ccccc1[N+](=O)[O-],1.58,
Cc1ccccc1C#N,-4.63,
C=CCCCCCC,4.64,
CCCCCO,3.62,
Cc1cc([N+](=O)[O-])ccc1N,-8.33,
COC(=O)CCC(=O)OC,-1.09,
C/C(C=O)=C/c1ccccc1,-1.46,
CO[Si](CCCNCCC[Si](OC)(OC)OC)(OC)OC,-9.09,
C=CC(=O)OCCCC,0.5,
CC/C(C)=N/O,-3.49,
CC(O)COC(C)(C)C (stereo not given),5.92,
Cc1ccco1,-5.81,
Nc1cc(Cl)c(N)c(Cl)c1,,inactive
Cc1ccc([N+](=O)[O-])c(N)c1,-1.82,
CC(=O)OCc1ccco1,3.21,
ON=C1CCCCC1,2.69,
CCOC(C)(C)C,-5.34,
CCNc1ccccc1,-1.34,
NC(=O)/N=N/C(N)=O,-1.71,
Cc1cccc2sc(N)nc12,5.98,

Compound,"activity change, negative = inhibition [%]",outcome
CSCCC=O,2.91,
Cc1cc(C)c(N)cc1C,5.37,
Cc1ccc(C)cc1,1.71,
CCC1CO1 (stereo not given),-3.84,
CCOc1cccc(N)c1,-11.9,
C=CCCCC,-4.55,
CC(C)=C1CCC(C)CC1=O (stereo not given),2.89,
C=CCCC,11.3,
CC(C)c1ccccc1,-6.74,
CN(C)c1cccc(O)c1,3.17,
CC(=O)CCc1ccccc1,4.52,
CC/C=C/C#N,-5.49,
Cc1ccc(C(C)(C)C)cc1,1.33,
NS(=O)(=O)O,3.11,
C1CCCC1,-4.83,
CC(C)(C)c1ccc(OCC2CO2)cc1 (stereo not given),-0.132,
CCC(C)(C)C,-0.659,
Cc1cccc2ccccc12,-5.92,
Cc1cc(C)cc(N)c1,4.74,
CNC(=O)c1ccccc1,-0.369,
